Hits are enriched below; roughly 19% of the tested compounds scored in any of these assays.
DT40 TDP1 no CPT = qHTS for Inhibitors of human tyrosyl-DNA phosphodiesterase 1 (TDP1): qHTS in cells in absence of CPT; 420,000 compounds, 15% hits; AID 686978, 2013; Potency, µM (top dose mostly 46.2 µM), hits mostly inhibitors; DT40 Tdp1-/- hTDP1 cells, no CPT, ATP luminescence, 48 h; note: nearly all actives have a fitted effect of over 55% in size
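DT40 Tdp1-/-;hTDP1 cells, no CPT (DMSO vehicle only), 400 cells/well; compounds pin-transferred; ≥48 hr, 37 °C; CellTiter-Glo 30 min RT dark, luminescence read.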
HT1080 IDH1KD tx = HT-1080 IDH1 knockdown cell toxicity (counter line); HT-1080 IDH1 knockdown viability, ATP luminescence, 48 h; 360,000 compounds, 2% hits; Potency, µM (highest dose often 46.1 µM), most hits filed as cytotoxic; AID 686971
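After a 2 h attachment period, IDH1KD HT-1080 cells took pin-transferred compound for 48 h at 37 °C; ATP-based luminescence after 10 min room-temperature reagent incubation reported viability.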
IL-1B inflam inh = blocks inflammasome-driven IL-1 beta release; activity change, % at 57.5 µM; 360,000 compounds, 4.7% hits; THP-1 LPS/ATP IL-1B secretion, AlphaLISA, 16 h; hits give low values; in the data active = activity change below about -50%; inconclusive = mostly about -30% to -49%
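THP-1 cells pretreated 1 hr with compounds (up to 57.5 uM final), then stimulated with LPS (250 ng/mL final) plus ATP (1.25 mM final); secreted IL-1B measured by AlphaLISA after 16 hr, decreased signal indicating inhibition.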
HT1080NT lethal = kills 2HG-producing HT-1080-NT fibrosarcoma cells; HT-1080-NT fibrosarcoma viability, CellTiter-Glo ATP luminescence, 48 h; Potency, µM (doses to about 46.1 µM), usual class: cytotoxic; 360,000 compounds, 1.6% hits;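 note: NT is the 2HG producing partner of a matched IDH1 knockdown line; nearly all actives have a fitted effect of over 55% in size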
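Toxicity toward the 2HG-producing NT line was scored as %Activity, normalised to DMSO and no-cell wells, from CellTiter-Glo luminescence after 48 hours' treatment.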
ELG1 DNA repair = ELG1-dependent DNA repair inhibition; HEK293T ELG1-luciferase reporter, luminescence, 16 h; DNA damage induced by 5-fluorouridine; Potency, µM (top dose mostly 46.1 µM), actives largely listed as inhibitors; 330,000 compounds, 2.3% hits; note: nearly all actives have a fitted effect of over 55% in size
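HEK293T cells expressing luciferase-tagged ELG1 (2,000/well) received 5-Fluorouridine plus compound or DMSO for 16 hr at 37 °C. Luciferase was read by ONE-Glo luminescence after 30 min at room temperature.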
DT40 TDP1 CPT = DT40-hTDP1 cell growth loss with CPT | Potency, µM (titrated, usually from 46.2 µM), most hits filed as inhibitors | chicken DT40 Tdp1-/-;hTDP1 cells + 20 nM CPT, ATP luminescence, 48 h | 420,000 compounds, 12% hits; note: nearly all actives have a fitted effect of over 55% in size
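Cell growth measured by CellTiter-Glo luminescence after a minimum 48 h, 37 C compound exposure with 20 nM CPT in Tdp1-knockout DT40 cells stably expressing hTDP1, seeded 400/well; qHTS titration format.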
Hits are given with their value; - = inactive; ? = inconclusive; . = no result given. Unless noted, calls come from the whole dose curve; as a rule, active = well fitted curve in the direction sought with a large enough effect; inconclusive = small, poorly fitted or top-dose-only effect, or another doubt; inactive = no such curve, though single readings can be large; an effect the other way counts as inactive or inconclusive.

SMILES	DT40 TDP1 no CPT	HT1080 IDH1KD tx	IL-1B inflam inh	HT1080NT lethal	ELG1 DNA repair	DT40 TDP1 CPT
Cc1ccc(-c2noc(-c3ccc(NCc4cccnc4)c([N+](=O)[O-])c3)n2)cc1	5.2µM	.	.	.	.	?
COc1ccc(C(C)=O)cc1CSc1nc2ccccc2c(=O)n1-c1ccccc1C	21µM	-	-	-	-	18µM
CC(C)CNC(=O)c1ccccc1NC(=O)CN(c1ccc2c(c1)OCCO2)S(C)(=O)=O	-	-	-	-	-	-
COc1cc(NS(=O)(=O)c2cc3c(cc2C)n(C)c(=O)c(=O)n3C)cc(OC)c1	?	.	.	.	.	-
COc1ccccc1N(CC(=O)N(C)Cc1ccccc1)S(=O)(=O)c1cccs1	-	-	-	-	-	-
CC1=C(C(=O)OCc2ccccc2)C(c2ccccc2OS(=O)(=O)c2ccc(C)cc2)NC(=O)N1CCCC(=O)O (stereo unspecified)	?	-	-	-	.	-
O=C(C[n+]1cc(Br)cc(Br)c1)c1ccc(Cl)cc1	-	-	-	-	-	-
Cc1c(CCNC(=O)C(C)(C)C)sc2nc(-c3ccc(F)cc3)nn12	26µM	.	.	.	.	?
CCCn1cc(S(=O)(=O)c2ccccc2)c(=O)c2cc(F)c(N3CCN(C)CC3)cc21	-	-	-	-	-	-
CN(C)c1ccc(/C=C/c2sc3ccccc3[n+]2CCCCI)cc1	0.71µM	.	.	.	.	0.56µM
CSc1ccc(CN2CCC2(C)C(=O)NCc2ccc3c(c2)OCO3)cc1 (stereo unspecified)	?	-	-	-	.	14.6µM
CC(=O)N1CCN(C(=O)COC(=O)CNC(=O)c2ccc(C)cc2)CC1	-	-	-	-	?	-
CCc1nc(NCCN2CCOCC2)c(C#N)c2c1CCCC2	-	-	-	-	-	3.3µM
COc1cc(C=O)c(Br)cc1OCC(=O)NCCc1ccccc1	18µM	?	-	-	?	?
CCOc1ccc(N(CC(=O)NCCSCc2ccco2)S(=O)(=O)c2ccc(C)cc2)cc1	?	-	-	-	?	18µM
CCCCCCn1cnc2c(c1=O)c1nc3ccccc3nc1n2/N=C/c1ccco1	18µM	-	-	-	15µM	?
Cc1ccc(Cl)cc1NC(=O)CSc1nc2ccccc2c2nc(-c3ccccc3)nn12	-	.	.	.	.	-
N#C/C(=C\c1ccc(OC(=O)c2ccc(Cl)s2)cc1)c1nc2ccccc2[nH]1	?	-	-	-	?	?
COC(=O)N/N=C/c1ccc(-c2cccc(Cl)c2)o1	?	-	-	-	?	-
CCOc1ccc(NC(=O)CSc2nccn2C2CCCC2)cc1	?	.	.	.	.	-
CN(C)CCCN(C(=O)c1ccc(S(=O)(=O)N2CCc3ccccc3C2)cc1)c1nc2c(F)cccc2s1	?	-	-51.1	-	-	?
C/C(=N\NC(=S)Nc1c(C)cccc1C)c1ccc(O)cc1	?	-	-	-	?	16µM
O=C1/C(=C\c2cccc(O)c2O)SC(=S)N1Cc1ccccc1	23.1µM	?	-97.6	?	-	?
COc1ccc(-c2nc(C(N)=O)c3[nH]c(=O)n(-c4ccccc4OC)c3n2)c(OC)c1	16µM	?	-	-	-	?
COc1ccc2oc(=O)c(-c3nc(-c4cc(OC)c(OC)c(OC)c4)no3)cc2c1	-	.	.	.	.	-
SMILES	DT40 TDP1 no CPT	HT1080 IDH1KD tx	IL-1B inflam inh	HT1080NT lethal	ELG1 DNA repair	DT40 TDP1 CPT
CCSc1ncc(/C=N/Nc2ccc(Cl)cc2)n1C	?	?	-	?	?	?
Cc1ccc(N(CC2CO2)S(=O)(=O)c2ccccc2[N+](=O)[O-])cc1 (stereo unspecified)	?	-	-	?	-	-
CC(=O)N1c2ccccc2N=C(c2ccc3c(c2)OCO3)C1C(=O)NCc1ccccc1 (stereo unspecified)	?	-	-	-	.	?
C/C(=N\NC(=S)Nc1cccc(C)c1)c1ccccc1	1.1µM	-	-	-	?	2.8µM
CCN(CC)C(=O)Cn1cc([N+](=O)[O-])cc1[N+](=O)[O-]	-	-	-	-	.	-
CCc1cc(=O)oc2cc3occ(C)c3cc12	?	-	-	-	-	-
Cc1cccc(OCCC(=O)NCC(=O)Nc2cccc(C)c2C)c1	-	-	-	-	?	-
Cc1cccc(CCNC(=O)c2nc(-c3ccc(Cl)cc3)n3c2CCCCC3)c1	9.2µM	.	.	.	.	10µM
CCOC(=O)N1CCN(S(=O)(=O)c2ccc(C(=O)N(CCN(C)C)c3nc4c(C)cccc4s3)cc2)CC1	-	-	-	-	-	-
COc1ccccc1NC(=S)NC1CCC(CC2CCC(NC(=S)Nc3ccccc3OC)CC2)CC1 (stereo unspecified)	13µM	-	-	-	-	10µM
COc1ccc(C)cc1N(C(=O)c1ccco1)C(C(=O)NC1CCCC1)c1cc(OC)c(OC)c(OC)c1 (stereo unspecified)	?	-	-	-	-	-
O=C1C=C(c2cccc3c2Oc2ccccc2S3)C[C@@H](c2ccc(Cl)cc2)C1	?	-	-	-	21µM	?
COc1cccc(NC(=O)C2(C)CCN2C(=O)Cc2ccc(-c3ccccc3)cc2)c1 (stereo unspecified)	15µM	?	-	?	.	?
N#C/C(=C\c1ccc(-c2ccc(C(=O)O)cc2)o1)c1nc2ccccc2[nH]1	?	?	-	-	?	?
Cc1ccc(C(=O)O)cc1N1C(=O)c2cccc3c([N+](=O)[O-])ccc(c23)C1=O	6.5µM	?	-	16µM	?	6.5µM
Oc1ccccc1-c1n[nH]c(-c2ccccc2O)n1	5.2µM	?	-	?	.	3.7µM
Cc1cnc(C(=O)OCC(=O)c2cc(C)n(C)c2C)cn1	-	-	-	-	-	-
Cc1cccc(C(c2sc3nc(-c4ccco4)nn3c2O)N2CCN(c3ccccc3)CC2)c1 (stereo unspecified)	-	.	.	.	.	?
COc1cccc(Nc2ncc3nc(-c4ccc(F)cc4)c(=O)n(C[C@H]4CCCO4)c3n2)c1	-	.	.	.	.	-
CCOc1cc(CNCCc2ccccc2)ccc1OCC(=O)NC(C)(C)C	21µM	-	-	-	-	18µM
